The values that follow come from PubChem BioAssay.

For test [1], the target named is Nuclear receptor coactivator 3 (Homo sapiens) (UniProt Q9Y6Q9). The experiment in a line: SRC3 coactivator transcriptional activity inhibitors, confirmation, cell-based, luminescence, quadruplicate (AID 588792;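 active means mean inhibition over 43.08%, the solvent-only control mean plus 3 SD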;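 further: 0% = DMSO treated cells and 100% = gossypol at 36 µM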). Conditions: HEK293 GAL4-SRC3 luciferase reporter, at 3.6 µM, hits give high values.
The subject of test [2] is transactivating tegument protein VP16 (Human herpesvirus 1), Gal4-VP16 luciferase reporter. The experiment in a line: VP16 transactivation inhibitors, counter-screen for SRC3 inhibitor project, cell-based, luminescence, high throughput (AID 588794). Conditions: mammalian cells, VP16-driven luciferase reporter luminescence; at 3.6 µM; hits give high values. (A counterscreen serves to expose hits that act by an unwanted route or on another target.)

Values without a mark were called inactive. Calls of active or inactive are those of the source. Unless noted, no stated cut-off is given here; in the data, active means inhibition above about 30%; inactive means the rest.

Nuclear receptor coactivator 3 (Homo sapiens), sequence (Q9Y6Q9 whole entry, looked up, the tested form may be a part): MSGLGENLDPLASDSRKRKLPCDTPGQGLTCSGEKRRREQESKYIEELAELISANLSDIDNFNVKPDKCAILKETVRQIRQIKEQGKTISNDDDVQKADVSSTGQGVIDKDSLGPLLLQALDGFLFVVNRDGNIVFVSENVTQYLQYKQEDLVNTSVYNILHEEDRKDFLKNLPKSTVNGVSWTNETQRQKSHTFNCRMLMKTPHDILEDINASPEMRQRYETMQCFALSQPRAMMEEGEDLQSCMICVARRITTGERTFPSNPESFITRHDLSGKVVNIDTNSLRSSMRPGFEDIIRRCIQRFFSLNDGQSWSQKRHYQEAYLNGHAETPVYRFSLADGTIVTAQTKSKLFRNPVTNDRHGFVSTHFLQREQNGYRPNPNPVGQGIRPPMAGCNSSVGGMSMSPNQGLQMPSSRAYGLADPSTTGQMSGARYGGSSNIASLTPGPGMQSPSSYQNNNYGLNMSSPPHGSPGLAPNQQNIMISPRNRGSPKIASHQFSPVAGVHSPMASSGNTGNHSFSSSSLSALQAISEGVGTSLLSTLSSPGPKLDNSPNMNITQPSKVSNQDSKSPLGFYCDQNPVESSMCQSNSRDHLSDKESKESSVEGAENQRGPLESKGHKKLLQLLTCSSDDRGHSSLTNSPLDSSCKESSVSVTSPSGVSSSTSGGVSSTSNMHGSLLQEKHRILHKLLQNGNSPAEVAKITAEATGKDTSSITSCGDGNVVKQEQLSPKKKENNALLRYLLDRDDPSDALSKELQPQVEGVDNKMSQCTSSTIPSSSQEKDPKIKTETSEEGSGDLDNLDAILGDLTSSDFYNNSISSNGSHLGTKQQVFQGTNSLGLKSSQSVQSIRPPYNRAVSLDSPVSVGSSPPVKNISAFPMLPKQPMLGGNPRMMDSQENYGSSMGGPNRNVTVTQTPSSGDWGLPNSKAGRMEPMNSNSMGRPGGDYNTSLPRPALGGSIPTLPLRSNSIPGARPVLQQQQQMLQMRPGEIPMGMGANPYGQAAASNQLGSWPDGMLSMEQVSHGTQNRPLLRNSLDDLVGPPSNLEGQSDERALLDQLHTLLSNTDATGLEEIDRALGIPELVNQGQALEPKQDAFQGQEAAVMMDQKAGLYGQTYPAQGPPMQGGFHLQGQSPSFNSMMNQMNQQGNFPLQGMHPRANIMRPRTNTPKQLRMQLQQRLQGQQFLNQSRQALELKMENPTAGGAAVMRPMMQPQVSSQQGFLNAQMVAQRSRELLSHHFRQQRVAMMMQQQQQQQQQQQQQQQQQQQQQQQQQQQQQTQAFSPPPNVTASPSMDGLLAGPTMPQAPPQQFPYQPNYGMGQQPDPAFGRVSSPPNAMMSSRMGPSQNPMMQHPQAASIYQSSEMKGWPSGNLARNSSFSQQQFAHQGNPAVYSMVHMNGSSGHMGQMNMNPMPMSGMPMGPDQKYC

`Cc1cccn2c(CNCC3(c4ccccc4)CCCC3)c(C(=O)N3CCOCC3)nc12`: the inhibition (commonly the change of the read-out against control, counted positive when it falls) in test [1] is 7.17%; in test [2], 6.26%.

Turning to `O=C(c1ccc(S(=O)(=O)Cc2cc(F)ccc2F)c([N+](=O)[O-])c1)N1CCCCC1`, the inhibition was -2.8% in test [1] and -0.48% in test [2].

Consider `Cn1nc(C(F)(F)F)cc1C(=O)Nc1ccc(Cl)cc1`, for which the inhibition was 4.63% in test [1] and 8.1% in test [2].

Regarding `O=[N+]([O-])c1ccc(N=Nc2c(Cl)cc(O)cc2Cl)cc1`, the inhibition in test [1] was 13.9%; in test [2] it was 66% (active).

For `COc1cccc(/C=N/Nc2nc3ccccc3n3cnnc23)c1O`, the inhibition in test [1] was 13.4%; in test [2], 1.79%.

On to `CSc1ncccc1C(=O)NCc1nnc2ccccn12`, for which the figures for the inhibition in test [1] and in test [2] were 3.35% and -2.69%, respectively.

`O=C(N/N=C/c1cc(Cl)ccc1O)c1ccncc1`: the inhibition in test [1] was 16.7%; in test [2], 35.7% (active).

`CCC(=O)NC(c1cccs1)c1cc(Cl)c2cccnc2c1O` (stereo unspecified): the inhibition in test [1] was 20.9%; in test [2], 25.6%.

Take `COc1ccc(/C=C(\C#N)C(=O)OCC(=O)N(C)C2CCS(=O)(=O)C2)cc1` (stereo unspecified): the inhibition in test [1] is -1.8%; in test [2] it was -11%.

On to `CNC(=O)c1ccc(-c2sc3nc(N4CCOCC4)c4c(c3c2N)CC(C)(C)OC4)o1`, for which the inhibition in test [1] is 3.63%; in test [2], -22.1%.

Regarding `Cc1ccc(-c2c[n+](Cc3ccc(Cl)c(Cl)c3)c3n2CCC3)cc1`, the inhibition in test [1] is 17.6%; in test [2], 25.3%.

For `CCn1cc(C(=O)NCc2ccccn2)c(=O)c2cc(F)c(N3CCN(C)CC3)cc21`, the inhibition was -0.49% in test [1] and 3.18% in test [2].

For `C/C(=N\NC(=O)c1c(C)nc2ccccn12)c1ccc(O)cc1O`, the inhibition in test [1] is 52.7% (active); in test [2], 55.2% (active).

Regarding `COc1ccc2c(c1)-c1c(ssc1=S)C(C)(C)N2S(=O)(=O)c1ccc(C)cc1`, the inhibition is 2.95% in test [1] and 13.9% in test [2].

`COC(=O)/C(C#N)=C\c1c(OC)[nH]c2ccccc12`: the inhibition in test [1] was 18.6%; in test [2], 12.4%.

Consider `CC(Oc1ccc(Cl)cc1)C(=O)NCCN1C(=O)S/C(=C\c2cccnc2)C1=O` (stereo unspecified), for which the inhibition was 4.29% in test [1] and -2.64% in test [2].

On to `CCc1[nH]nc2c1C(C1C=CCCC1)C(C#N)=C(N)O2` (stereo unspecified), for which the inhibition in test [1] was 24.7%; in test [2] it was 21.2%.

For the compound `CCC(C)(CC(=O)O)CC(=O)Nc1cc(C(F)(F)F)cc(C(F)(F)F)c1` (stereo unspecified), the inhibition in test [1] was 9.02%; in test [2] it was -3.88%.

On to `O=C(NN=Cc1cccc(O)c1O)c1ccccc1`, for which the figures for the inhibition in test [1] and in test [2] were 23.7% and 21.5%, respectively.

For `COc1ccc(C(=O)Cn2nc(CNc3ccc(Br)cc3)[n+]3c2CCCCC3)cc1`, the inhibition in test [1] was -7.02%; in test [2], 3.2%.

As to `Nc1nc(CCl)nc(N(c2ccccc2)c2ccccc2)n1`, the inhibition in test [1] is 18.4%; in test [2], 15.9%.

On to `Cc1ccc(S(=O)(=O)N2CCOCC2)cc1C(=O)Nc1cc(S(=O)(=O)N2CCCCC2)ccc1O`, for which the inhibition in test [1] was -2.21%; in test [2], -4.27%.

`Nc1cccc2c1C(=O)N(C(=O)c1cccc(S(=O)(=O)N3CCCCCC3)c1)C2=O`: the inhibition in test [1] was 1.95%; in test [2] it was -5.22%.

In the case of `Cc1cc(C)c2nc(C(F)(F)F)c(C#N)c(N)c2c1`, the inhibition in test [1] was 45.1% (active); in test [2] it was 31.6% (active).

On to `Cc1ccc(-n2cccn2)c(CN2CCCC(C(=O)c3sccc3C)C2)c1` (stereo unspecified), for which the inhibition in test [1] is 18.9%; in test [2], 32.1% (active).

`c1ccc2c(c1)OCC(CNc1ncnc3sccc13)O2` (stereo unspecified): the inhibition in test [1] was 1.57%; in test [2], 37.9% (active).

Consider `C=CC[C@@H](CC(=O)N(CCO)Cc1ccccc1)C(=O)N[C@@H](C)COC(=O)[C@@H](CC=C)Cc1ccc(F)cc1`, for which the inhibition in test [1] was 5.89%; in test [2] it was -1.92%.

As to `c1ccc(Oc2cccc(Oc3ccccc3)n2)cc1`, the inhibition in test [1] is 5.37%; in test [2] it was 1.72%.

Consider `COc1ccc(-c2nc(CSCC(=O)NCc3ccco3)c(C)o2)cc1`, for which the inhibition in test [1] is 42.1%; in test [2] it was -11.2%.

`CC1CCCCC1NC(=O)Cn1cnc2ccccc2c1=O` (stereo unspecified): the inhibition in test [1] was 10.5%; in test [2] it was -4.34%.

With `COc1ccc(CN2C(=O)c3cccnc3C2=O)cc1S(=O)(=O)NCc1ccccc1`, the inhibition in test [1] was 8.01%; in test [2] it was -6.65%.

Turning to `CC(C)Nc1nc(Cl)nc(NNC(=O)C(C)Oc2ccccc2)n1` (stereo unspecified), the inhibition was -3.52% in test [1] and 4.03% in test [2].

Consider `CCc1nc(Nc2ccc3nccnc3c2)c2oc3ccccc3c2n1`, for which the values for the inhibition in test [1] and in test [2] were 5.99% and 13.6%, respectively.

Take `COc1ccc2c(c1)N(C)/C(=C/c1cccc[n+]1C)S2`: the results for the inhibition in test [1] and in test [2] were -6.44% and 37.5% (active), respectively.

Consider `CC(C)C[C@H](NC(=O)c1[nH]cnc1C(=O)N[C@@H](Cc1ccccc1)C(=O)OC(C)(C)C)C(=O)OC(C)(C)C`, for which the results for the inhibition in test [1] and in test [2] were 13.6% and 2.92%, respectively.

Regarding `O=C(Nc1nc(-c2ccccn2)cs1)c1ccc(F)c(S(=O)(=O)N2CCOCC2)c1`, the inhibition in test [1] was 28%; in test [2], 33.5% (active).

As for `COc1ccc(OC)c(N/C=C/C(=O)c2ccccc2)c1`, the inhibition in test [1] was 44.8% (active); in test [2] it was 17.5%.

On to `COc1ccc(C(C(=O)NC2CCCCC2)N(C(=O)CCl)c2ccc(OC)cc2)cc1` (stereo unspecified), for which the figures for the inhibition in test [1] and in test [2] were 64.4% (active) and 27.2%, respectively.

With `O=S(=O)(NC1=NCCC1)c1cccc(NS(=O)(=O)c2ccc(OC(F)(F)F)cc2)c1`, the inhibition in test [1] was -6.28%; in test [2], -8.52%.

For the compound `O=C(COc1ccc(Cl)cc1)NCc1nnc(SCC(=O)NC2CCCCC2)o1`, the inhibition in test [1] is 3.51%; in test [2] it was 3.49%.

With `Cc1ccc2c(c1)/C(=C/c1ccc(F)cc1)C(=O)N2`, the inhibition in test [1] is 7.93%; in test [2], -3.06%.

Consider `O=C(N/N=C/c1ccccc1O)c1ccncc1`, for which the inhibition is 14.8% in test [1] and 13.7% in test [2].

On to `O=C(c1ccc(S(=O)(=O)Nc2cccc(C(F)(F)F)c2)cc1)N1CCC1`, for which the inhibition was -2.7% in test [1] and -5.66% in test [2].

Turning to `CCCC(=O)NC(c1ccc2c(c1)OCO2)c1cc(Cl)c2cccnc2c1O` (stereo unspecified), the figures for the inhibition in test [1] and in test [2] were 40.7% and 25.3%, respectively.

`CN(C)c1ccc(C=c2c3cc([N+](=O)[O-])ccc3n3c2cc(-c2ccccc2)[n+]3C)cc1`: the inhibition is 38.4% in test [1] and 56.7% (active) in test [2].

As for `COc1ccc(/C(C)=N/NC(=O)c2cccc(S(=O)(=O)N3CCCC3)c2)c(O)c1`, the inhibition in test [1] is 67.9% (active); in test [2] it was 63.5% (active).

Take `COc1ccc(CCN2C(=O)C(Oc3ccccc3C)C2c2ccc3c(c2)OCO3)cc1` (stereo unspecified): the values for the inhibition in test [1] and in test [2] were 2.45% and 8.58%, respectively.

For `COc1ccc2[nH]c(C(=O)N/N=C/c3ccc(O)cc3O)cc2c1`, the values for the inhibition in test [1] and in test [2] were 54.5% (active) and 45.9% (active), respectively.

For the compound `COc1ccc(C(=O)NCC(=O)OCc2c(Cl)cccc2Cl)cc1OC`, the inhibition is -0.66% in test [1] and 1.22% in test [2].

As to `O=C1N(c2cccc(Cl)c2)C(c2ccc(Cl)cc2)N2CCCN12` (stereo unspecified), the inhibition in test [1] is 3.22%; in test [2], -0.24%.

For the compound `CNCC(C)COc1ccccc1OCc1ccccc1` (stereo unspecified), the inhibition in test [1] was 2.54%; in test [2], 10.4%.

On to `COc1ccc(NC(=O)c2sc(=O)n(Cc3ccccc3C#N)c2C)cc1OC`, for which the inhibition was 7.52% in test [1] and 31.8% (active) in test [2].

Regarding `O=C(Nc1ccc([N+](=O)[O-])cc1)Nc1nc(-c2ccc(Cl)s2)cs1`, the inhibition is 60.4% (active) in test [1] and 71.6% (active) in test [2].

Take `O=C(Nc1sc2c(c1C(=O)O)CCCC2)c1ccc(F)cc1`: the inhibition in test [1] is 0.98%; in test [2], 27.5%.

Take `CC[N+](CC)(CC)CCOc1ccc(/C=C/c2ccccc2)cc1`: the inhibition in test [1] is 3.27%; in test [2], 5.91%.

For the compound `Cc1cc(NC2CCCCC2)nc(NCc2ccccc2)n1`, the inhibition in test [1] is 18.8%; in test [2] it was 28.1%.

For `COc1ccc(NC(=O)N(C)C[C@H]2Oc3c(NC(=O)Nc4ccc(C(F)(F)F)cc4)cccc3C(=O)N([C@H](C)CO)C[C@@H]2C)cc1`, the inhibition was 10.2% in test [1] and -6.34% in test [2].

As for `COc1ccc(C(=O)/C=C/c2cc(OC)c(O)c(OC)c2)c(F)c1`, the values for the inhibition in test [1] and in test [2] were 26.6% and 17.7%, respectively.

In the case of `CCN(C(=O)c1cnc(OC)cc1C(F)(F)F)c1ccc(Cl)cc1`, the inhibition in test [1] is 9.44%; in test [2] it was 4.62%.

Turning to `O=C(CSc1nnc(COc2ccc(Cl)cc2)o1)N1CCOCC1`, the figures for the inhibition in test [1] and in test [2] were -3.82% and -7.96%, respectively.

On to `O=C(CCl)Nc1cccc(-c2cnc3ccccc3n2)c1`, for which the inhibition was 33.5% in test [1] and 13.8% in test [2].

For `Cc1ccccc1NC1=NCC(c2ccc([N+](=O)[O-])cc2)S1` (stereo unspecified), the inhibition in test [1] is 18%; in test [2] it was -2.52%.

For the compound `Clc1ccc(-c2c[n+](Cc3ccc(Cl)cc3Cl)c3n2CCCCC3)cc1`, the inhibition in test [1] is 6.98%; in test [2], 10.8%.

Turning to `CCCCC(=O)NC(=S)Nc1cccc(Cl)c1N1CCCCC1`, the inhibition is 1.21% in test [1] and -6.23% in test [2].

Turning to `Cc1ccc(F)cc1NC(=O)C1CCN(c2cnccn2)CC1`, the figures for the inhibition in test [1] and in test [2] were -9.49% and -3.26%, respectively.

Regarding `CCOC(=O)CCCCC1C(CCCC(=O)OCC)C=NN1C` (stereo unspecified), the results for the inhibition in test [1] and in test [2] were -16% and -3.48%, respectively.

Turning to `CCc1nc2ccccc2c(C(=O)OCC(=O)Nc2cccc(S(=O)(=O)N3CCOCC3)c2)c1C`, the inhibition was 1.17% in test [1] and 8.71% in test [2].

As for `Cc1nc2c(-c3ccc(F)cc3)cnn2c(N)c1-c1ccc(F)cc1`, the values for the inhibition in test [1] and in test [2] were 12% and 9.51%, respectively.

Consider `CC(=O)c1c(C)[nH]c(C(=O)Nc2ccc(Cl)c(S(=O)(=O)N3CCOCC3)c2)c1C`, for which the inhibition was 18.6% in test [1] and -16.6% in test [2].

On to `c1ccc(NNC2=NCCCCC2)cc1`, for which the inhibition in test [1] is 1.28%; in test [2] it was -9.77%.

Take `Cc1cccc(NC(=O)c2cnn(C)c2)c1C`: the inhibition in test [1] was -2.28%; in test [2], -8.45%.

On to `COc1ccc(CCNC(=O)C2CCCN(S(C)(=O)=O)C2)cc1OC` (stereo unspecified), for which the values for the inhibition in test [1] and in test [2] were -14% and -3.27%, respectively.

For the compound `O=S(=O)(c1ccccc1)c1nc(Nc2cccc(O)c2)sc1Cl`, the inhibition is -4.35% in test [1] and 0.89% in test [2].
